# TRPM1 prom inh = inhibitors of MITF-driven TRPM1 promoter in melanoma cells; inhibition, % at 12.5 µM; hit rate 0.83% among 330,000; SK-MEL-5 TRPM1 promoter luciferase, 24 h;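 active = mean inhibition across replicates of 60% or more, whatever share of single replicates reaches that level; inconclusive = some that reach 60%, reason not given; inactive = mean inhibition across replicates below 60%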
# LGR2 inh = blocks bursicon-induced cAMP signaling via Drosophila LGR2; AID 720647; inhibition, % at 9.99 µM; HEK293 LGR2, CRE-luciferase, bursicon-stimulated, 4 h; hit rate 0.35% among 380,000;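 active = drop in luminescence signal, shown as inhibition above about 50% in the replicate tests, limit read from the data, passing the limit was not always enough; inconclusive = probably only some replicates passing the limit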;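 also: agonist challenge used bursicon conditioned medium at about half maximal strength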
# PAX8 inh HTS = PAX8 transcriptional activity inhibition. RMG-I TPO-luciferase reporter, SteadyGlo, 24 h. inhibition, % at 12.6 µM. hit rate 1.2% among 360,000. AID 652154;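 active = mean replicate inhibition at least 60% with every replicate also reaching 60%; inconclusive = only one of the two criteria is met; inactive = mean below 60% and not all replicates reaching 60%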;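 also: luciferase light reporting Pax8 driven TPO promoter activity; plate controls were median of neutral control wells for no effect and mitoxantrone controls for full effect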
# EBV LMP1 NFkB = reduces LMP1-driven NF-kappaB luciferase signal; hit rate 0.69% among 350,000; AID 504558; inhibition, % at 12.5 µM; LMP1-induced NF-kappaB luciferase reporter cells, luminescence; in the data active = inhibition above about 41%; inconclusive = no clear call, values can overlap the other calls;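 also: 0% = neutral control wells and 100% = reference inhibitor control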
# EWS-Fli inh = EWS/Fli transcriptional activity inhibition. A673 NR0B1-luciferase reporter, viability-normalised. inhibition, % at 12.6 µM. hit rate 0.67% among 350,000. AID 651661;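 active = mean inhibition of at least 50% after viability correction, with every replicate also passing that limit; inconclusive = mean reaches 50% but only one of two replicates passes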;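 also: firefly luciferase signal divided by Alamar Blue viability fluorescence both relative to DMSO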
# PGC1a acetyl inh = lowers PGC1a acetylation signal in U2OS cells | AlphaScreen anti-acetyl-lysine; with virally co-expressed GCN5 acetyltransferase | inhibition, % at 15.6 µM | hit rate 0.17% among 350,000;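 active = every replicate shows inhibition of at least 40%; inconclusive = mean inhibition at least 40% but some replicate below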;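 also: 0% = neutral control wells and 100% = positive control wells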
# * = called active by the depositor; ? = inconclusive; / = no result given. In the library only some 2.2% were active in any assay of this set; here they are far more common.
SMILES,TRPM1 prom inh,LGR2 inh,PAX8 inh HTS,EBV LMP1 NFkB,EWS-Fli inh,PGC1a acetyl inh
CC=Cc1ccc2n(c1=O)C[C@H]1[C@H](CO)[C@@H](C(=O)NCc3ccncn3)N(C(=O)NC3CCCC3)[C@@H]21 (mixture of isomers),/,10.1,-11.2,/,-1.3,/
COCCNC(=O)[C@H]1[C@H](CO)[C@H]2Cn3c(ccc(-c4ccccc4)c3=O)[C@@H]1N2C(=O)NC(C)C,/,5.7,-5.1,/,-3.1,/
O=C(C[C@H]1C[C@H]2c3cc(NC(=O)c4cccnc4)ccc3O[C@H]2[C@H](CO)O1)NCc1ccccn1,/,3.1,-5.8,/,-5.4,5.7
COc1ccc(C(=O)N/C(=C\c2ccc3c(c2)OCO3)C(=O)N2CCOCC2)cc1,1.4,13.9,-12.5,49.0*,-4.0,/
CCOc1ccc(Br)cc1/C(C)=N\NC1=NCCN1,33.0,/,/,80.5*,/,-17.9
Cc1c(/C(O)=C2\C(=O)C(=O)N(CCCN(C)C)C2c2ccccc2)cnn1-c1ccccc1 (configuration not stated),9.9,-4.5,-38.6,13.1,-0.9,81.6*
Nc1c(N(C(=O)Nc2ccc(Cl)c(Cl)c2)C2CCCC2)c(=O)[nH]c(=O)n1Cc1ccccc1,77.2*,/,/,-11.9,/,0.5
FC(F)(F)c1nnc2c(Sc3ccccn3)nc3ccccc3n12,46.3,/,114.0*,-28.5,/,-4.5
COc1cc(C(=O)N2CCN(c3cc(Cl)ccc3Cl)CC2)cc(OC)c1OC,5.5,21.0,15.7,1.6,59.8*,/
CCOC(=O)c1ccc2c(c1)n(CC)c(/C=C/N(C)c1ccccc1)[n+]2CC,?,3.4,-2.8,7.4,9.6,/
CO[C@H](CN(C)C(=O)C1CCOCC1)[C@H](C)CN(C(=O)Nc1ccc(F)cc1)[C@@H](C)CO,/,4.4,/,/,-12.6,9.7
CCNC(=O)C[C@@H]1CC[C@H]2[C@@H](COc3ccc(NC(=O)c4cc(C)on4)cc3C(=O)N2C)O1,/,3.2,-4.5,/,-1.2,16.2
COc1ccccc1-c1cc(C(F)(F)F)nc(S(=O)(=O)CCCC(=O)NCc2ccc(F)cc2)n1,90.3*,22.8,41.2,13.6,-6.6,/
C[C@@H]1CN([C@@H](C)CO)C(=O)c2cc(NC(=O)Nc3cccc4ccccc34)ccc2O[C@@H](C)CCCCO[C@@H]1CN(C)CC1CCCCC1,/,-10.0,9.1,/,81.7*,-12.3
C[C@@H]1CN([C@H](C)CO)S(=O)(=O)c2ccc(C#CCN(C)C)cc2O[C@@H]1CN(C)Cc1ccc2c(c1)OCO2,/,3.3,6.6,/,18.5,-18.0
COc1ccc2c3c([nH]c2c1)[C@H](CO)N(Cc1nccs1)CC31CCN(C(=O)C2CCOCC2)CC1,/,-15.6,/,/,-5.6,1.1
COc1cc(-c2noc(C)c2C#Cc2ccccn2)cc(OC)c1OC,20.8,-6.5,29.1,5.2,53.7*,/
C[C@H](CO)N1C[C@H](C)[C@H](CN(C)C(=O)Nc2ccc(C(F)(F)F)cc2)OCCCC[C@H](C)Oc2ccc(NS(=O)(=O)c3cccs3)cc2C1=O,/,-22.5,65.7*,/,8.5,2.0
Cc1ccc(C)c(-n2c3nc(=O)[nH]c(=O)c-3cc3cc([N+](=O)[O-])ccc32)c1,?,25.7,33.9,16.8,70.2*,14.8
CN(C)c1ccc(/C=C/c2nc3ccccc3c(=O)n2CCO)cc1,-7.9,8.1,-42.9,-13.3,-31.9,/
CN(C)c1nc2c(N)ncnc2n1C1OC(CO)C(O)C1O (configuration not stated),-0.9,22.7,4.7,0.0,5.5,9.0
O=C(Nc1cccc(F)c1)N1CCCCN2[C@H](CO)[C@@H](c3ccc(C#Cc4ccccc4)cc3)[C@H]2C1,/,23.1,116.1*,/,41.8,-21.8
O=[N+]([O-])c1cc(S(=O)(=O)C(F)(F)F)ccc1Sc1nc2ccccc2[nH]1,95.6*,/,/,2.5,/,25.4
CCC(=O)NC(c1ccc(C)cc1)c1cc(Cl)c2cccnc2c1O (configuration not stated),4.2,/,/,43.0*,/,/
CC1CCC/C=C/C(=O)c2c(O)cc(O)cc2CC(=O)O1 (configuration not stated),91.6*,69.3*,/,-18.7,45.2,16.3
SMILES,TRPM1 prom inh,LGR2 inh,PAX8 inh HTS,EBV LMP1 NFkB,EWS-Fli inh,PGC1a acetyl inh
O=C(/C=C/c1ccc(N2CCC(c3ccccc3)=N2)cc1)c1ccccc1,/,-10.6,-0.3,/,-32.3,/
CC(=O)N1CC2(C1)[C@H](c1ccc(-c3ccc(C#N)cc3)cc1)[C@H](CO)N2C(=O)C1CC1,/,0.3,/,/,-1.8,1.3
Cc1ccc(-c2nc(C(Cl)Cl)c3ccccc3n2)cc1,17.2,-35.4,-7.5,-21.0,58.9*,27.6
CO[C@H]1CN(C)C(=O)c2cc(NS(=O)(=O)CC(F)(F)F)ccc2OC[C@@H](C)N(C(=O)NC(C)C)C[C@H]1C,/,-18.0,8.6,/,10.5,14.3
O=C(C[C@@H]1CC[C@@H]2[C@H](COC[C@@H](O)CN2C(=O)Nc2ccc(Cl)c(Cl)c2)O1)NCc1ccc(Cl)c(Cl)c1,/,29.4,73.8*,/,7.6,-4.2
C[C@@H]1CN([C@@H](C)CO)C(=O)c2cccc(NC(=O)c3ccc(-c4nccs4)cc3)c2O[C@@H]1CN(C)S(=O)(=O)c1ccc(F)cc1,/,17.4,/,/,0.7,-15.4
O=C(c1cc([N+](=O)[O-])ccc1Cl)N1CCN(c2ccc([N+](=O)[O-])cc2)CC1,-3.4,-14.3,69.7*,6.4,12.3,/
CCOc1ccccc1NC(=O)Cn1c(=O)sc2ccccc21,2.0,4.6,11.5,64.2*,6.0,-5.1
Cc1ccc(-c2ccc(/C=N/c3ncn[nH]3)o2)cc1Cl,6.5,22.2,/,58.8*,/,/
CC(C)c1cn(CC[C@@H]2CC[C@H](NC(=O)C3CC3)[C@H](CO)O2)nn1,/,-0.1,-6.9,/,-2.3,-10.5
C[C@@H]1CN([C@H](C)CO)C(=O)c2cccc(NC(=O)c3nc4ccccc4s3)c2O[C@@H]1CN(C)S(=O)(=O)c1ccc(F)cc1,/,2.4,-4.2,/,3.2,0.9
N/C(=N\N=Cc1ccc2c(c1)OCO2)NN=Cc1ccc2c(c1)OCO2,66.2*,-27.4,23.5,-15.1,11.5,4.3
COc1ccc(CN(C)C[C@H]2OCCCC[C@H](C)Oc3ccc(NC(=O)Nc4cccc5ccccc45)cc3C(=O)N([C@@H](C)CO)C[C@H]2C)cc1,/,1.0,19.2,/,44.8,7.1
CC(=O)N[C@H]1[C@H](O/N=[N+](\[O-])N2CCCC2)OC(CO)[C@@H](O)[C@@H]1O (some centres not stated),/,/,-30.1,/,-8.6,3.9
CCOc1cc(/C=N\NC(=O)Cc2ccccc2)ccc1OCC(=O)Nc1ccc(C)c(C)c1,64.0*,/,/,-61.9,/,-2.6
C[C@H]1CN([C@@H](C)CO)C(=O)Cc2cc(NC(=O)Nc3ccc(F)cc3)ccc2O[C@H]1CN(C)CC1CCCCC1,/,?,19.5,/,32.6,/
Cc1cc(Nc2ccccc2Cl)nc(-c2ccccc2O)n1,16.7,-20.3,-9.7,8.9,9.6,-15.9
O=C(Cc1ccccn1)N[C@@H]1CC[C@H](CCn2cc(-c3ccccc3)nn2)O[C@@H]1CO,/,6.6,4.0,/,1.4,-11.6
COCCNC(=O)C[C@@H]1CC[C@H](NC(=O)NC2CCCCC2)[C@@H](CO)O1,/,-1.7,/,/,/,9.3
CCOC(=O)CSC1=NC(=O)/C(=C\c2ccc(OC(C)=O)cc2)S1,78.7*,/,/,-27.8,/,7.6
C[C@H]1CN([C@@H](C)CO)C(=O)CCCn2cc(nn2)CO[C@H]1CN(C)C(=O)NC1CCCC1,/,3.2,/,/,-0.5,3.9
